PubChem BioAssay (NCI)
Compounds without any hit were thinned out: in the full panel of roughly 79,000, 15% have a hit. The source made the active and inactive calls. No stated cut-off is given here; in the data, active means growth inhibition above about 70%; inactive means the rest.

Columns and labels:
[1] = NCI Yeast Anticancer Drug Screen. Data for the wt2 strain (AID 169); conditions: S. cerevisiae wt2 strain growth inhibition, active compounds read high
How it was run: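 Values express reduction in yeast growth under compound treatment, referenced to vehicle-treated cells.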

[2] = NCI Yeast Anticancer Drug Screen. Data for the mlh1 strain (AID 171);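 further: 0% = growth of vehicle-treated control cultures of the same strain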; conditions: S. cerevisiae mlh1 strain growth inhibition, active compounds read high
How it was run: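 Steps: expose the defined-mutant yeast strain to compound; expose a parallel culture to vehicle; measure growth; express compound effect as inhibition relative to the vehicle culture.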

[3] = NCI Yeast Anticancer Drug Screen. Data for the sgs1 strain (AID 173);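 further: 0% = growth of vehicle-only control cultures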; conditions: S. cerevisiae sgs1 mutant, active compounds read high
How it was run: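 Treat defined-mutant yeast with compound; measure growth; calculate inhibition relative to vehicle-treated cells.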

[4] = NCI Yeast Anticancer Drug Screen. Data for the rad18 strain (AID 177); conditions: S. cerevisiae rad18 mutant growth inhibition, active compounds read high
How it was run: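 A genetically defined yeast mutant impaired in DNA damage repair was treated with test compounds, then its growth was measured against cultures receiving vehicle alone.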

[5] = NCI Yeast Anticancer Drug Screen. Data for the rad52 strain (AID 147);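 further: 0% = growth of vehicle-treated control cultures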; conditions: S. cerevisiae rad52 mutant growth inhibition, active compounds read high
How it was run: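 Screen used a yeast mutant impaired in DNA repair. After compound exposure, growth was measured. Values reflect inhibition compared with vehicle-treated cells.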

[6] = NCI Yeast Anticancer Drug Screen. Data for the wt1 strain (AID 149);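 further: 0% = growth of vehicle-treated wt1 cultures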; conditions: S. cerevisiae wt1 strain (SPY 50644) growth inhibition, active compounds read high
How it was run: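 Each compound is tested on wt1 yeast and the loss of growth versus vehicle gives the inhibition value.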

[7] = NCI Yeast Anticancer Drug Screen. Data for the rad50EPP+ strain (AID 151);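 further: 0% = growth of vehicle-treated control cultures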; conditions: S. cerevisiae rad50 mutant strain, active compounds read high
How it was run: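 Exposing the rad50EPP+ strain to each compound, growth was compared with vehicle-only cultures to give inhibition.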

[8] = NCI Yeast Anticancer Drug Screen. Data for the mgt1 strain (AID 153); conditions: S. cerevisiae mgt1 mutant growth inhibition, active compounds read high
How it was run: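 Genetically defined yeast (mgt1) treated with compound; inhibition of growth expressed against vehicle-treated controls.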

[9] = NCI Yeast Anticancer Drug Screen. Data for the rad50 strain (AID 155);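 further: 0% = growth of vehicle-only cultures of the same strain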; conditions: S. cerevisiae rad50 strain growth inhibition, active compounds read high
How it was run: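 Vehicle-treated cultures provide the reference for the growth inhibition reported for compound-exposed, repair-deficient yeast.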

[10] = NCI Yeast Anticancer Drug Screen. Data for the mec2-1 strain (AID 157); conditions: S. cerevisiae mec2-1 strain, active compounds read high
How it was run: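 Readout is yeast growth inhibition, normalised to vehicle-treated controls, in the mec2-1 strain exposed to compound.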

[11] = NCI Yeast Anticancer Drug Screen. Data for the rad14 strain (AID 159);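 further: 0% = growth of vehicle-treated control cultures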; conditions: S. cerevisiae rad14 strain growth inhibition, active compounds read high
How it was run: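 Inhibition of growth is reported for a repair-deficient yeast mutant following compound treatment, calculated relative to cultures that received vehicle.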

[12] = NCI Yeast Anticancer Drug Screen. Data for the sgs1 mgt1 strain (AID 161);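 further: 0% = growth of cultures given vehicle only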; conditions: S. cerevisiae sgs1 mgt1 strain, active compounds read high
How it was run: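 Yeast cells carrying a defined DNA-repair defect were exposed to test compounds. Growth inhibition was measured relative to vehicle-treated controls.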

[13] = NCI Yeast Anticancer Drug Screen. Data for the CLN2oe strain (AID 163);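 further: 0% = growth of vehicle-only control cultures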; conditions: S. cerevisiae CLN2oe strain, active compounds read high
How it was run: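 Values reflect how much compound exposure reduced yeast growth, referenced to vehicle-exposed cells. Assay organism is a strain with a defined genetic change affecting cell-cycle control.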

[14] = NCI Yeast Anticancer Drug Screen. Data for the cln2 rad14 strain (AID 165);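 further: 0% = growth equal to vehicle treated cultures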; conditions: S. cerevisiae cln2 rad14 strain, active compounds read high
How it was run: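 Relative to vehicle controls, growth inhibition of compound-treated cln2 rad14 yeast was recorded.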

[15] = NCI Yeast Anticancer Drug Screen. Data for the bub3 strain (AID 167); conditions: S. cerevisiae bub3 mutant strain, active compounds read high
How it was run: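 Mutant yeast screening strain plus compound; vehicle-treated cultures serve as the 0% inhibition reference.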

[16] = NCI Yeast Anticancer Drug Screen. Data for the mlh1 rad18 strain (AID 175); conditions: S. cerevisiae mlh1 rad18 strain growth inhibition, active compounds read high
How it was run: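 Test agents were incubated with a yeast strain of defined genotype (DNA damage repair defect). Inhibition of growth was derived by comparison with vehicle-exposed cultures.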

[17] = at 5.0 µM (retest, dose inferred, filed as 0.5)
[18] = at 50.0 µM (retest, dose inferred, filed as 5.0)

Measured: growth inhibition

COC(=O)c1cnc(Cl)c([N+](=O)[O-])c1
inactive: [1]; at 1.2 µM 4% | [1]; at 3.7 µM 20% | [2]; at 1.2 µM 3% | [2]; at 3.7 µM 11% | [3]; at 1.2 µM 5% | [3]; at 3.7 µM 20% | [4]; at 1.2 µM 4% | [4]; at 3.7 µM 29%
active: [1]; at 11.0 µM 88% | [1]; at 33.0 µM 99% | [1]; at 100.0 µM 99% | [2]; at 11.0 µM 92% | [2]; at 33.0 µM 99% | [2]; at 100.0 µM 100% | [3]; at 11.0 µM 88% | [3]; at 33.0 µM 98% | [3]; at 100.0 µM 99% | [4]; at 11.0 µM 95% | [4]; at 33.0 µM 98% | [4]; at 100.0 µM 99%

C=COC(=O)N[C@H]1CCc2cc(OC)c(OC)c(OC)c2-c2ccc(SC)c(=O)cc21
inactive: [5]; at 1.2 µM -2% | [5]; at 3.7 µM 1% | [5]; at 11.0 µM 6% | [5]; at 33.0 µM 14% | [6]; at 1.2 µM -2% | [6]; at 3.7 µM -2% | [6]; at 11.0 µM -3% | [6]; at 33.0 µM -2% | [6]; at 100.0 µM 18% | [7]; at 1.2 µM -8% | [7]; at 3.7 µM -2% | [7]; at 11.0 µM -3% | [7]; at 33.0 µM -6% | [7]; at 100.0 µM -2% | [8]; at 1.2 µM -5% | [8]; at 3.7 µM -8% | [8]; at 11.0 µM -4% | [8]; at 33.0 µM 13% | [8]; at 100.0 µM 64% | [9]; at 1.2 µM 1% | [9]; at 3.7 µM 4% | [9]; [17] -6% | [9]; at 11.0 µM 10% | [9]; at 33.0 µM 20% | [9]; [18] 34% | [9]; at 50.0 µM 38.5% | [10]; at 1.2 µM -5% | [10]; at 3.7 µM -4% | [10]; [17] -9% | [10]; at 11.0 µM -5% | [10]; at 33.0 µM 2% | [10]; [18] 41% | [10]; at 50.0 µM 30.9% | [11]; at 1.2 µM -1% | [11]; at 3.7 µM -1% | [11]; at 11.0 µM 6% | [11]; at 33.0 µM 19% | [12]; [17] -9% | [12]; [18] 42% | [12]; at 50.0 µM 38% | [13]; at 1.2 µM -4% | [13]; at 3.7 µM -2% | [13]; at 11.0 µM -12% | [13]; at 33.0 µM -10% | [14]; [17] 3% | [14]; [18] 6% | [14]; at 50.0 µM 20.4% | [15]; at 1.2 µM -3% | [15]; at 3.7 µM -6% | [15]; [17] -3% | [15]; at 11.0 µM -6% | [15]; at 33.0 µM 4% | [15]; [18] 67% | [15]; at 50.0 µM 34.2% | [15]; at 100.0 µM 58% | [1]; at 1.2 µM -3% | [1]; at 3.7 µM -4% | [1]; at 11.0 µM -3% | [1]; at 33.0 µM 1% | [2]; at 1.2 µM 1% | [2]; at 3.7 µM -1% | [2]; at 11.0 µM 0% | [2]; at 33.0 µM 12% | [3]; at 1.2 µM -2% | [3]; at 3.7 µM -3% | [3]; at 11.0 µM 1% | [3]; at 33.0 µM 14% | [4]; at 1.2 µM -2% | [4]; at 3.7 µM 0% | [4]; at 11.0 µM 3% | [4]; at 33.0 µM 13%
active: [5]; at 100.0 µM 75% | [9]; at 100.0 µM 88% | [10]; at 100.0 µM 73% | [11]; at 100.0 µM 93% | [13]; at 100.0 µM 80% | [1]; at 100.0 µM 76% | [2]; at 100.0 µM 84% | [3]; at 100.0 µM 73% | [4]; at 100.0 µM 75%

O=Cc1ccccc1C=O
active: [5]; at 100.0 µM 73% | [6]; at 100.0 µM 90% | [8]; at 100.0 µM 91% | [9]; at 100.0 µM 89% | [10]; at 50.0 µM 80.5% | [10]; at 100.0 µM 90% | [11]; at 100.0 µM 86% | [13]; at 100.0 µM 85% | [14]; [18] 74% | [15]; [18] 76% | [15]; at 100.0 µM 81% | [1]; at 100.0 µM 86% | [3]; at 100.0 µM 72% | [16]; at 50.0 µM 82% | [4]; at 100.0 µM 88%
inactive: [5]; at 1.2 µM -13% | [5]; at 3.7 µM -11% | [5]; at 11.0 µM -7% | [5]; at 33.0 µM 4% | [6]; at 1.2 µM -35% | [6]; at 3.7 µM -31% | [6]; at 11.0 µM -17% | [6]; at 33.0 µM 0% | [7]; at 1.2 µM -8% | [7]; at 3.7 µM -13% | [7]; at 11.0 µM -2% | [7]; at 33.0 µM 6% | [7]; at 100.0 µM 34% | [8]; at 1.2 µM 4% | [8]; at 3.7 µM 9% | [8]; at 11.0 µM 20% | [8]; at 33.0 µM 36% | [9]; at 1.2 µM 14% | [9]; at 3.7 µM 12% | [9]; [17] -6% | [9]; at 11.0 µM 19% | [9]; at 33.0 µM 28% | [9]; [18] 16% | [9]; at 50.0 µM 44.6% | [10]; at 1.2 µM -17% | [10]; at 3.7 µM -22% | [10]; [17] -8% | [10]; at 11.0 µM -12% | [10]; at 33.0 µM 32% | [10]; [18] 32% | [11]; at 1.2 µM -17% | [11]; at 3.7 µM -12% | [11]; at 11.0 µM -8% | [11]; at 33.0 µM 23% | [12]; [17] -3% | [12]; [18] 43% | [12]; at 50.0 µM 40.3% | [13]; at 1.2 µM 4% | [13]; at 3.7 µM 7% | [13]; at 11.0 µM 3% | [13]; at 33.0 µM 22% | [14]; [17] 5% | [14]; at 50.0 µM 13.6% | [15]; at 1.2 µM 6% | [15]; at 3.7 µM 17% | [15]; [17] -32% | [15]; at 11.0 µM 14% | [15]; at 33.0 µM 23% | [15]; at 50.0 µM 24.4% | [1]; at 1.2 µM -20% | [1]; at 3.7 µM -26% | [1]; at 11.0 µM -15% | [1]; at 33.0 µM -35% | [3]; at 1.2 µM -19% | [3]; at 3.7 µM -25% | [3]; at 11.0 µM -15% | [3]; at 33.0 µM 2% | [16]; [17] -23% | [16]; [18] 48% | [4]; at 1.2 µM -4% | [4]; at 3.7 µM -5% | [4]; at 11.0 µM 0% | [4]; at 33.0 µM 26%
